The record followed here is PubChem BioAssay (NCI).

Compounds without any hit were thinned out: in the full panel of roughly 79,000, 15% have a hit. Values without a mark were called inactive. Activity calls are given as the source filed them. No stated cut-off is given here; in the data, active means growth inhibition above about 70%; inactive means the rest.

A short description of experiment [1]: NCI Yeast Anticancer Drug Screen. Data for the rad50 strain (AID 155).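 Further: 0% = growth of vehicle-only cultures of the same strain.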 The conditions noted are these: S. cerevisiae rad50 strain growth inhibition, stronger effect = higher value. The gist of the method:
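Yeast carrying a defined DNA repair defect were exposed to test compounds, and growth was compared with vehicle-treated controls to give percent inhibition.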

The nature of experiment [2]: NCI Yeast Anticancer Drug Screen. Data for the mec2-1 strain (AID 157). The conditions noted are these: S. cerevisiae mec2-1 strain, stronger effect = higher value. Summed up: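 mec2-1 yeast strain, carrying an alteration in DNA damage repair or cell cycle control, was exposed to compounds; growth inhibition was measured relative to vehicle-treated controls.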
Experiment [3] in a line: NCI Yeast Anticancer Drug Screen. Data for the sgs1 mgt1 strain (AID 161).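 Further: 0% = growth of cultures given vehicle only.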 The conditions noted are these: S. cerevisiae sgs1 mgt1 strain, stronger effect = higher value. Summed up: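 This yeast growth screen uses a strain with defined DNA-repair lesions; compound-treated growth is compared with vehicle-treated growth.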
A short description of experiment [4]: NCI Yeast Anticancer Drug Screen. Data for the cln2 rad14 strain (AID 165).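 Further: 0% = growth equal to vehicle treated cultures.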 The conditions noted are these: S. cerevisiae cln2 rad14 strain, stronger effect = higher value. The gist of the method:
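Yeast carrying cln2 and rad14 alterations (cell cycle control and DNA damage repair) were exposed to compounds. Growth inhibition was measured against vehicle-treated controls.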

A short description of experiment [5]: NCI Yeast Anticancer Drug Screen. Data for the bub3 strain (AID 167). As to conditions: S. cerevisiae bub3 mutant strain, stronger effect = higher value. Summed up:
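Compounds were applied to a genetically altered yeast strain carrying a cell-cycle control defect. Growth inhibition was scored against vehicle-treated controls.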

A short description of experiment [6]: NCI Yeast Anticancer Drug Screen. Data for the mlh1 rad18 strain (AID 175). As to conditions: S. cerevisiae mlh1 rad18 strain growth inhibition, stronger effect = higher value. The gist of the method: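 Growth inhibition of the yeast strain was measured after compound exposure and expressed relative to vehicle-treated controls. The strain carries defined defects in DNA damage repair.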

Where [7] appears, read: at 5.0 µM (retest, dose inferred, filed as 0.5).
Where [8] appears, read: at 50.0 µM (retest, dose inferred, filed as 5.0).

As to `Oc1ccc(Cl)cc1Cc1cc(Cl)ccc1O`, the growth inhibition in experiment [1] (setting [7]) was -1%; in experiment [1] (setting [8]), 99% (active); in experiment [1] (at 50.0 µM), 3.65%; in experiment [2] (setting [7]), -3%; in experiment [2] (setting [8]), 99% (active); in experiment [2] (at 50.0 µM), 10.3%. In addition, the growth inhibition in experiment [3] (setting [7]) was 0%; in experiment [3] (setting [8]), 99% (active); in experiment [3] (at 50.0 µM), -2.55%; in experiment [4] (setting [7]), -16%; in experiment [4] (setting [8]), 99% (active); in experiment [4] (at 50.0 µM) it was 24.6%. Also, the growth inhibition in experiment [5] (setting [7]) is -3%; in experiment [5] (setting [8]), 99% (active); in experiment [5] (at 50.0 µM), 16.6%; in experiment [6] (setting [7]), -5%; in experiment [6] (setting [8]), 99% (active); in experiment [6] (at 50.0 µM), -7.85%.
`CN(C)c1ccc(/C=C/c2nccc3ccccc23)cc1`: the growth inhibition in experiment [1] (setting [7]) is -9%; in experiment [1] (setting [8]), 96% (active); in experiment [1] (at 50.0 µM), 91% (active); in experiment [2] (setting [7]) it was 8%; in experiment [2] (setting [8]), 96% (active); in experiment [2] (at 50.0 µM), 91.9% (active). For the same compound, the growth inhibition in experiment [3] (setting [7]) is 3%; in experiment [3] (setting [8]), 97% (active); in experiment [3] (at 50.0 µM) it was 94.7% (active); in experiment [4] (setting [7]), -8%; in experiment [4] (setting [8]) it was 96% (active); in experiment [4] (at 50.0 µM) it was 75.5% (active). Further, the growth inhibition in experiment [5] (setting [7]) was 4%; in experiment [5] (setting [8]), 97% (active); in experiment [5] (at 50.0 µM), 93.7% (active); in experiment [6] (setting [7]), 10%; in experiment [6] (setting [8]) it was 95% (active); in experiment [6] (at 50.0 µM), 91% (active).
Take `CCOC(=O)c1cc(CC)sc1NC(=O)CC(C)=O`: the growth inhibition in experiment [1] (setting [7]) was 42%; in experiment [1] (setting [8]), 58%; in experiment [1] (at 50.0 µM) it was 46%; in experiment [2] (setting [7]), 35%; in experiment [2] (setting [8]), 53%; in experiment [2] (at 50.0 µM), 17.9%. For the same compound, the growth inhibition in experiment [3] (setting [7]) is 42%; in experiment [3] (setting [8]), 56%; in experiment [3] (at 50.0 µM), 57.2%; in experiment [4] (setting [7]), 38%; in experiment [4] (setting [8]) it was 44%; in experiment [4] (at 50.0 µM), 59.5%. Moreover, the growth inhibition in experiment [5] (setting [7]) was 44%; in experiment [5] (setting [8]), 78% (active); in experiment [5] (at 50.0 µM) it was 70.8% (active); in experiment [6] (setting [7]), 46%; in experiment [6] (setting [8]), 71% (active); in experiment [6] (at 50.0 µM) it was 61.1%.
As to `Cc1cc(I)nc2ccccc12`, the growth inhibition was 0% in experiment [1] (setting [7]); 15% in experiment [1] (setting [8]); 68.4% in experiment [1] (at 50.0 µM); -1% in experiment [2] (setting [7]); 1% in experiment [2] (setting [8]); 21.2% in experiment [2] (at 50.0 µM). The growth inhibition in experiment [3] (setting [7]) is -3%; in experiment [3] (setting [8]) it was 8%; in experiment [3] (at 50.0 µM), 59%; in experiment [4] (setting [7]), -3%; in experiment [4] (setting [8]) it was -18%; in experiment [4] (at 50.0 µM), -18.4%. The growth inhibition in experiment [5] (setting [7]) was -6%; in experiment [5] (setting [8]) it was -13%; in experiment [5] (at 50.0 µM), 26.8%; in experiment [6] (setting [7]), -2%; in experiment [6] (setting [8]), -12%; in experiment [6] (at 50.0 µM) it was 48.7%.
As for `O=[N+]([O-])C=C(c1ccccc1)c1ccccc1`, the growth inhibition is -23% in experiment [1] (setting [7]); 93% (active) in experiment [1] (setting [8]); 96.8% (active) in experiment [1] (at 50.0 µM); -12% in experiment [2] (setting [7]); 89% (active) in experiment [2] (setting [8]); 87.8% (active) in experiment [2] (at 50.0 µM). In addition, the growth inhibition in experiment [3] (setting [7]) is 7%; in experiment [3] (setting [8]), 86% (active); in experiment [3] (at 50.0 µM), 77.8% (active); in experiment [4] (setting [7]), -20%; in experiment [4] (setting [8]) it was 63%; in experiment [4] (at 50.0 µM), 76.8% (active). Besides, the growth inhibition is -1% in experiment [5] (setting [7]); 90% (active) in experiment [5] (setting [8]); 88% (active) in experiment [5] (at 50.0 µM); -12% in experiment [6] (setting [7]); 94% (active) in experiment [6] (setting [8]); 93.2% (active) in experiment [6] (at 50.0 µM).
